{"source": "PubChem BioAssay AID463187", "about": "(University of Pittsburgh Molecular Library Screening Center, 2010)", "note": "The campaign covered roughly 220,000 compounds. About 1,500 (0.68%) were called active. Many of the other results were omitted from the sample, so actives are more common in it than they were. Unmarked numbers belong to inactive results.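 How the source made its calls: active means Hck-Nef kinase inhibition above about 50% (limit read from the data); inactive means inhibition below that limit.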", "data": [{"molecular_target": "Tyrosine-protein kinase HCK (Homo sapiens) (UniProt P08631)", "sequence (P08631 whole entry, looked up)": "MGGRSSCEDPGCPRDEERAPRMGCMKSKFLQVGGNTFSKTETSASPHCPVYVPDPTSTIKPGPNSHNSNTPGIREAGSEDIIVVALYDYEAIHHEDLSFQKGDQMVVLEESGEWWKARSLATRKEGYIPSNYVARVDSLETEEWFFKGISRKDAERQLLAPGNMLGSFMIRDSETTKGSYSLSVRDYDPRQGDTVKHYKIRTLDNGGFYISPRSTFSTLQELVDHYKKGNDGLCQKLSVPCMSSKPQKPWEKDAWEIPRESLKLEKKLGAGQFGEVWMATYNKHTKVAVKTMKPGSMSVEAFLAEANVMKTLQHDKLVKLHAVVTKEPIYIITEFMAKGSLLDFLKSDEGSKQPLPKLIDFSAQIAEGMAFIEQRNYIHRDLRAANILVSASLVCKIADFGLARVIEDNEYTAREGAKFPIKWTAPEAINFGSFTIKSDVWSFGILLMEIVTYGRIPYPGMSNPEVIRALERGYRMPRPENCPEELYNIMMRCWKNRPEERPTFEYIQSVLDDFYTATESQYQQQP", "test": "inhibitors of Nef-activated human Hck kinase, primary screen, biochemical, Z-Lyte FRET, 384-well, Hck-YEEI (AID 463187);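 further: 0% = DMSO with Hck plus Nef and 100% = Hck alone without Nef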", "settings": "Recombinant Hck-YEEI plus Nef, Z-Lyte FRET kinase assay; at 20 µM; hits give high values", "values": [{"smiles": "Cc1cnc(C(=O)N2CCCC(C(=O)c3ccc(C(F)(F)F)cc3)C2)cn1", "note": "(configuration not stated)", "inhibition": "17.7%"}, {"smiles": "COC(=O)CN1C(=S)N(c2ccccc2)C(=O)C1CC(=O)Nc1ccc(Cl)cc1", "note": "(configuration not stated)", "inhibition": "2.46%"}, {"smiles": "CCCCn1c(N)c(N(CC)C(=O)/C=C/c2ccco2)c(=O)[nH]c1=O", "inhibition": "-7.95%"}, {"smiles": "O=C(NCC1CCCCC1)c1cc(S(=O)(=O)N2CCCCC2)ccc1N1CCOCC1", "inhibition": "19.1%"}, {"smiles": "Cc1sc2c(c1C)c(=O)n(-c1ccccc1)c(=O)n2CC(=O)NCC1CCCO1", "note": "(configuration not stated)", "inhibition": "-19.9%"}, {"smiles": "CCCCN(CCCC)CC(O)Cn1c2ccccc2c(=O)c2ccccc21", "note": "(configuration not stated)", "inhibition": "119% (active)"}, {"smiles": "CCOc1ccc(CCNC(=O)C2=C(C)C(=O)OC23CCC(C)CC3)cc1OCC", "note": "(configuration not stated)", "inhibition": "25.3%"}, {"smiles": "OCCCNc1nccc(-c2cc(Nc3cccc(Cl)c3)ncn2)n1", "inhibition": "17.4%"}, {"smiles": "COc1c(O)cc2oc(-c3ccc(O)c(O)c3)cc(=O)c2c1O", "inhibition": "97.3% (active)"}, {"smiles": "Cc1ccc(/C=C/C(=O)Nc2ccc([N+](=O)[O-])c(NC(=O)/C=C/c3ccc(C)o3)c2)o1", "inhibition": "79.2% (active)"}, {"smiles": "O=C(CCSCCc1ccccn1)Nc1nccs1", "inhibition": "7.74%"}, {"smiles": "COc1ccccc1N=Cc1c(O)c2ccccc2oc1=O", "inhibition": "0.48%"}, {"smiles": "COc1ccc(C2=NN(C(=O)CCC(=O)O)C(c3cccs3)C2)cc1OC", "note": "(configuration not stated)", "inhibition": "19.1%"}, {"smiles": "CCOC(=O)/C(C#N)=C/c1cn(CCC(=O)O)nc1-c1ccc(Br)cc1", "inhibition": "20.2%"}, {"smiles": "CC(C)(C)NC(=O)COC(=O)c1cc(Br)ccc1Cl", "inhibition": "-0.533%"}, {"smiles": "O=C1Oc2ccccc2C(=O)/C1=C/c1ccccc1O", "inhibition": "80.6% (active)"}, {"smiles": "Brc1ccc(CSc2ccc(-c3ccco3)nn2)cc1", "inhibition": "22.4%"}, {"smiles": "O=C(NNC(=O)c1cccnc1)Nc1ccccc1", "inhibition": "-0.546%"}, {"smiles": "CCNC(=S)NNC(=O)c1ccc2ncccc2c1", "inhibition": "27.6%"}, {"smiles": "CS(=O)(=O)N(CC(=O)N1CCN(Cc2ccccc2)CC1)c1ccc2c(c1)OCCO2", "inhibition": "1.45%"}, {"smiles": "Cc1cccc2cc(CN(C(=O)c3cccs3)c3ccccc3)c(=O)[nH]c12", "inhibition": "3.68%"}, {"smiles": "COC(=O)COc1ccc2oc(=O)cc(C)c2c1", "inhibition": "1.26%"}, {"smiles": "Cc1c(Cc2ccccc2)c(=O)oc2cc(OCC(N)=O)ccc12", "inhibition": "28.6%"}, {"smiles": "CC(=O)NC1C(OCc2ccccc2)OC(COC(C)=O)C(OC(C)=O)C1OC(C)=O", "note": "(configuration not stated)", "inhibition": "0.438%"}, {"smiles": "COc1cccc(C(=O)N2CCCC(CCC(=O)NCc3ccc(F)c(F)c3)C2)c1", "note": "(configuration not stated)", "inhibition": "18.6%"}, {"smiles": "COc1ccc(Cl)cc1S(=O)(=O)N1CCC(O)(c2ccc(Cl)cc2)CC1", "inhibition": "3.69%"}, {"smiles": "O=C(N/N=C/c1coc2ccccc2c1=O)c1cc2ccccc2o1", "inhibition": "49.1%"}, {"smiles": "Clc1ccc(-n2nnnc2CN2CCCCC2)cc1Cl", "inhibition": "2.13%"}, {"smiles": "COc1cccc(Nc2nnc(SCC(=O)N3CC(=O)Nc4ccccc43)s2)c1", "inhibition": "36.9%"}, {"smiles": "CC(C)n1c(CN2CCN(Cc3ccccc3)CC2)nc2ccccc21", "inhibition": "5.34%"}, {"smiles": "O=C(Cc1c(O)c2ccccc2[nH]c1=O)NCc1ccccc1", "inhibition": "2.47%"}, {"smiles": "O=C(N/N=C/c1ccco1)c1ccc(C(=O)N/N=C/c2ccco2)o1", "inhibition": "-0.711%"}, {"smiles": "CCCCCC(=O)Nc1ccc(S(=O)(=O)Nc2ccc(Cl)nn2)cc1", "inhibition": "-1.44%"}, {"smiles": "CCC(C)(C)NC(=O)CN(Cc1cccs1)C(=O)CNS(=O)(=O)c1ccc(F)cc1", "inhibition": "15.6%"}, {"smiles": "CCCNC(=O)N1CCN(C(=O)NCCC)CC1", "inhibition": "0.793%"}, {"smiles": "COc1ccccc1C(=O)Oc1ccc(N2C(=O)CCC2=O)cc1", "inhibition": "1.47%"}, {"smiles": "C/C=C(\\C)C(=O)N1CC2(CC(c3cccc(NC(=O)CCCCC)c3)=NO2)C[C@@H]1C(N)=O", "note": "(some centres not stated)", "inhibition": "35.8%"}, {"smiles": "COc1ccc(N=Cc2c(O)[nH]c3ccccc23)cc1OC", "inhibition": "53% (active)"}, {"smiles": "O=[N+]([O-])c1ccc(F)cc1Oc1nc(-c2cccnc2)nc2ccccc12", "inhibition": "13.2%"}, {"smiles": "Cc1cc(N)n2nc(-c3ccc(C(C)(C)C)cc3)cc2n1", "inhibition": "0.862%"}, {"smiles": "CCN(CC)c1ccc2oc(=O)c(C)nc2c1", "inhibition": "-14.5%"}, {"smiles": "CCn1c(=O)c2cc(C(=O)Nc3cccc(C(C)=O)c3)sc2c2ccccc21", "inhibition": "53.6% (active)"}, {"smiles": "Cn1cnnc1Sc1ccc(CN2CCN(C3CCCC3)C(CCO)C2)o1", "note": "(configuration not stated)", "inhibition": "-5.92%"}, {"smiles": "O=C(N/N=C/c1ccco1)c1ccc(NC(=O)C2CC2)cc1", "inhibition": "1.97%"}, {"smiles": "Cc1ccc(N2C(=O)CC(Nc3cccc4ccccc34)C2=O)cc1", "note": "(configuration not stated)", "inhibition": "20.6%"}, {"smiles": "CN(C)C(=O)c1nc2ccc(Cl)cn2c1CN1CCN(c2ncccn2)CC1", "inhibition": "16.5%"}, {"smiles": "Cc1nn(CC(=O)Nc2ccc(N(C)C)cc2)c(C)c1[N+](=O)[O-]", "inhibition": "4.36%"}, {"smiles": "CS(=O)(=O)N(CC(O)Cn1c2ccccc2c2ccccc21)c1cccc2ccccc12", "note": "(configuration not stated)", "inhibition": "0.481%"}, {"smiles": "CN(C)CC(C)(C)CNC(=O)c1cc(Br)cc(Br)c1O", "inhibition": "21.9%"}, {"smiles": "Nc1ccc(-c2nnc(-c3ccc(-c4ccccc4)cc3)o2)cc1", "inhibition": "2.48%"}, {"smiles": "CC1=NN(/C(=N\\c2nnc(C)s2)Nc2ccccc2)[C@H](c2ccc(C)cc2)S1", "inhibition": "-3.06%"}, {"smiles": "Cc1ccc(N(CC(=O)Nc2cc(C)cc(C)c2)S(=O)(=O)c2cccc3nonc23)cc1", "inhibition": "2.67%"}, {"smiles": "CCCn1c(=NC(C)=O)c(C(=O)OCC)cc2c(=O)n3ccccc3nc21", "inhibition": "95.9% (active)"}, {"smiles": "O=C(Cc1ccccc1)Nc1cccc(C(=O)N/N=C/c2ccco2)c1", "inhibition": "54.9% (active)"}, {"smiles": "Cc1ccc(S(=O)(=O)c2c(N)n(C)c3nc4ccccc4nc23)cc1", "inhibition": "52.7% (active)"}, {"smiles": "O=[N+]([O-])C(=c1ccc2c(c1)N1C3=C(CCCC3)CC3CCCCC31N=2)[N+](=O)[O-]", "note": "(configuration not stated)", "inhibition": "73% (active)"}, {"smiles": "O=C(O)Cc1sc(-c2ccccc2)nc1-c1cccs1", "inhibition": "-10.1%"}, {"smiles": "CC(C)C[C@H](CO)Nc1nc(N(C)c2cccc(Cl)c2)c2ncn(C(C)C)c2n1", "inhibition": "29.9%"}, {"smiles": "Cc1ccc(NC(=O)CN(C)CC(=O)Nc2cccc(F)c2)cc1[N+](=O)[O-]", "inhibition": "-0.303%"}, {"smiles": "COc1cc(OC)cc(C(=O)NCC(=O)OCc2csc(-c3ccccc3)n2)c1", "inhibition": "3.87%"}, {"smiles": "N#C/C(=C/c1ccc(N2CCOCC2)o1)C(=O)N1CCOCC1", "inhibition": "1.17%"}, {"smiles": "COc1cccc(CN(C)CC(=O)Nc2ccccc2C(=O)Nc2ccccc2)c1", "inhibition": "4.04%"}, {"smiles": "O=C(NCc1cccs1)c1cc(-c2ccccn2)nc2ccc(Br)cc12", "inhibition": "-19.4%"}, {"smiles": "C=CCSc1nc(Cc2ccc(Cl)cc2)nc2ccccc12", "inhibition": "-0.392%"}, {"smiles": "COc1ccc(NC(=O)c2oc3ccc(S(=O)(=O)N4CCOCC4)cc3c2C)cc1", "inhibition": "-8.31%"}, {"smiles": "Cc1ccc(-c2nc(SCC(=O)Nc3ccccc3OC(F)F)c3c(C)c(C(=O)O)sc3n2)cc1", "inhibition": "98.6% (active)"}, {"smiles": "O=C(CN1C(=O)/C(=C\\c2ccccc2F)SC1=S)Nc1nc2ccccc2s1", "inhibition": "4.36%"}, {"smiles": "COc1cccc(C2Nc3cccc4cccc(c34)N2)c1", "inhibition": "21.8%"}, {"smiles": "CNc1ccc(SC#N)cc1", "inhibition": "33.3%"}, {"smiles": "O=C(NCc1ccccc1)C1CCCN(c2nc3ccsc3c(=O)s2)C1", "note": "(configuration not stated)", "inhibition": "63.7% (active)"}, {"smiles": "Cc1cc(-c2csc(N)n2)c(C)n1-c1ccccc1", "inhibition": "7.5%"}, {"smiles": "CC1=CC(C)(C)NC(=S)N1c1ccccc1", "inhibition": "-1.08%"}, {"smiles": "Cc1ccc(CN(C)CC(=O)Nc2cccc([N+](=O)[O-])c2)o1", "inhibition": "-2.63%"}, {"smiles": "COc1cccc2c1OCC(C(=O)NCc1ccc(Cl)cc1Cl)=C2", "inhibition": "2.65%"}, {"smiles": "CCOC(=O)COc1cc(OCC(=O)OCC)c2c(=O)cc(-c3ccccc3)oc2c1", "inhibition": "-0.0489%"}, {"smiles": "Cc1nnc(NC(=O)CSc2nc(C3CCCCC3)nc3ccccc23)s1", "inhibition": "-0.612%"}, {"smiles": "C=C(C)COc1ccc(-c2nc(N)ncc2-c2ccccc2OC)c(O)c1", "inhibition": "68.8% (active)"}, {"smiles": "OC(c1nnc(-c2ccccc2)o1)c1cccs1", "note": "(configuration not stated)", "inhibition": "52.9% (active)"}, {"smiles": "O=C(CCCCCNC(=O)c1ccccc1)N/N=C/c1ccccc1", "inhibition": "9.24%"}, {"smiles": "CC(C)n1cnc2c(Nc3cccc(Cl)c3)nc(N(CCO)CCCO)nc21", "inhibition": "112% (active)"}, {"smiles": "Cc1nc2nc(SCC(=O)c3ccccc3)[nH]c2cc1Br", "inhibition": "16.2%"}, {"smiles": "COc1ccc(-c2cc3nc(C)c(CCC(=O)NC(C)CCc4ccco4)c(C)n3n2)c(OC)c1", "note": "(configuration not stated)", "inhibition": "-1.24%"}, {"smiles": "O=C(OCC1O[C@@H](OC(=O)c2cc(O)c(O)c(O)c2)[C@@H](OC(=O)c2cc(O)c(O)c(O)c2)[C@@H](OC(=O)c2cc(O)c(O)c(O)c2)[C@@H]1OC(=O)c1cc(O)c(O)c(O)c1)c1cc(O)c(O)c(O)c1", "note": "(some centres not stated)", "inhibition": "97.6% (active)"}, {"smiles": "NC(=O)C[C@@H]1NC(=O)CNC(=O)c2cc([N+](=O)[O-])cc(I)c2NCCC(C(N)=O)NC1=O", "note": "(some centres not stated)", "inhibition": "-7.95%"}, {"smiles": "O=C(Nc1ccc(S(=O)(=O)Nc2nccs2)cc1)c1cc(-c2ccncc2)nc2ccccc12", "inhibition": "75% (active)"}, {"smiles": "CC1CCCN(CC(O)COc2ccc3c(c2)OCO3)C1", "note": "(configuration not stated)", "inhibition": "18.9%"}, {"smiles": "CCOc1cc(C2C(C(=O)OC)=CN(C3CCCC3)C=C2C(=O)OC)cc(Br)c1O", "inhibition": "1.91%"}, {"smiles": "CCCc1nc2ccccc2c(C(=O)OCC(=O)c2ccc3c(c2)NC(=O)CO3)c1CC", "inhibition": "-1.08%"}, {"smiles": "Cc1cc(C(=O)N/N=C/c2ccc(O)c([N+](=O)[O-])c2)c(C)n1-c1ccc(F)cc1", "inhibition": "18.7%"}, {"smiles": "CCOc1ccccc1C1C(C(=O)OC)=CN(C)C=C1C(=O)OC", "inhibition": "71.8% (active)"}, {"smiles": "Cc1cc(C)c2c(n1)nn1c(N3CCOCC3)cc(C)nc21", "inhibition": "58.8% (active)"}, {"smiles": "c1ccc(-c2cc3c(NCC4COc5ccccc5O4)ncnc3s2)cc1", "note": "(configuration not stated)", "inhibition": "5.9%"}]}]}
